Data on 40 compounds can be found in PubChem BioAssay (NCATS).

Structures are written as SMILES. The source made the active and inactive calls. The call rests on the fitted dose curve; in most records, active means well fitted curve in the direction sought with a large enough effect; inconclusive means small, poorly fitted or top-dose-only effect, or effect the other way, or another doubt; inactive means no such curve, though single readings can be large or run the other way.

The target in this assay is Beta-2 adrenergic receptor (Homo sapiens) (UniProt P07550). In words: qHTS validation assay of beta-arrestin-biased ligands of beta2-adrenergic receptor (AID 485366). To be noted: cell-based beta-arrestin recruitment to ADRB2, qHTS; series mostly up to 46.1 µM. From the text: NIH Molecular Libraries Probe Production Network [MLPCN]
Beta-2 adrenergic receptor (Homo sapiens), sequence (P07550 whole entry, looked up): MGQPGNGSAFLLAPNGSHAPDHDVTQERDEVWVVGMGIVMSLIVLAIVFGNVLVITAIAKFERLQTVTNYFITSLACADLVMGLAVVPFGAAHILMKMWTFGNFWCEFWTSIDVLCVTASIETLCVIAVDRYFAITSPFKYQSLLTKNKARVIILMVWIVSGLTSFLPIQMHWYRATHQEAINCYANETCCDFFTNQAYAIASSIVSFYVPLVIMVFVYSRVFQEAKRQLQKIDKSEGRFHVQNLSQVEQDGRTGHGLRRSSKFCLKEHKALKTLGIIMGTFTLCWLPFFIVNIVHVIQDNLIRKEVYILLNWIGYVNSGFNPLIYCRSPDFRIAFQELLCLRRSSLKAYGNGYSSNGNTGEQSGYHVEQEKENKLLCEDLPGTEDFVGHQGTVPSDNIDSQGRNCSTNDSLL
NIH Chemical Genomics Center [NCGC]
PI: Bryan Roth and Bob Lefkowitz
The concept of biased agonism is an emerging concept of molecular pharmacology which proposes that seven transmembrane receptors (7TMRs) or G protein-coupled receptors (GPCRs), exist in multiple signaling conformations and complexes and that ligands (either agonists or antagonists) can induce signaling biased responses for distinct signal transduction cascades.
Furthermore, accumulating evidence over the last decade has drawn attention to a novel function of beta-arrestins as signal transducers that scaffold various signaling molecules upon activation of 7TMRs. […] This beta-arrestin-biased signaling presumably leads to distinct physiological outcomes from those by G protein activation.
Additionally, the active receptor conformations which […] on this beta-arrestin signaling are likely different from those activating G protein signaling
The goal of this screening project will be to discover and optimize novel beta-arrestin-biased ligands for beta2-AR signaling. A luminescent cell-based assay for beta2-AR-mediated agonism, known as the Tango assay, has been validated in which ligand binding of a recombinant beta2-AR and subsequent recruitment of a recombinant beta-arrestin lead to the release of the transcriptional activator tTA, which upregulates transcription of a tTA-responsive luciferase gene. […] Compounds were screened as a concentration-titration series that ranged from 46 microM to 0.6 nM.
NCGC Assay Protocol Summary:
Tango cells were dispensed into white, solid, tissue-culture-treated 1536-well plates at 1500 cells/well in DMEM, containing 1% fetal bovine serum (FBS). Then, 23 nL of compounds or DMSO were delivered to each well using a pin tool. Plates were incubated at 37 degrees C, 5% CO2 for 18 hr. Then 2.5 uL luminescent substrate mix (in-house prepared: 150 mM Tris-Cl, pH 7.6, 3 mM MgCl2, 1% Triton X-100, 5 mM DTT, 0.5 mM CoA, 0.15 mM ATP, 0.44 mM D-luciferin, final concentrations) was added to each well. Plates were then incubated for 15 minutes at room temperature, and subsequently measured on a ViewLux plate reader for luminescent signal using a clear filter with a 10 second exposure and 2x binning. The %Activity was determined from the corrected luminescence values.
Concentration-response curves were fitted to the signals arising from the resulting luminescence. The concentration-effect curves were then classified based on curve quality (r2), response magnitude and degree of measured activity, and compounds were subsequently categorized based on their curve class.
Keywords: biased agonism, beta2-AR, beta-arrestin, GPCR, 7TMR, Tango, luminescence, MLSMR, MLPCN, NIH Roadmap, qHTS, NCGC
Regarding `Nc1ccc(-c2nc3ccc(-c4nc5ccc(N)cc5[nH]4)cc3[nH]2)cc1`, the outcome was inactive.

In the case of `O=c1[nH]c(=S)[nH]c(-c2ccccc2)c1Cc1c(O)ccc2ccccc12`, the outcome was inactive.

With `NC1CONC1=O` (stereo not given), the compound was called inactive.

On to `NC(N)=NC(N)=Nc1ccccc1`, for which the result was inactive.

As to `C=C1C[C@@]23CC[C@H]4[C@@](C)(CCC[C@@]4(C)C(=O)OC4OC(CO)C(O)C(O)C4O)[C@@H]2CC[C@]1(OC1OC(CO)C(O)C(O)C1OC1OC(CO)C(O)C(O)C1O)C3` (stereo not given in full), the call was inactive.

For `CCCCC[C@H](CC(=O)NO)C(=O)N[C@H](C(=O)N1CCC[C@H]1CO)C(C)C`, the outcome was inactive.

Turning to `C=C1C[C@@]23CC[C@H]4[C@@](C)(CCC[C@@]4(C)C(=O)O)[C@@H]2CC[C@]1(O)C3`, the compound was classed as inactive.

Take `NC/C=C\C(=O)O`: the call was inactive.

Take `Cn1cc(C(=O)OCC2CCN(CCNS(C)(=O)=O)CC2)c2ccccc21`: the compound was classed as inactive.

As for `N[C@H]1CONC1=O`, the call was inactive.

Take `CCN1C(=O)C=CC1=O`: the compound was classed as inactive.

On to `CCCn1c(=O)c2c(ncn2C)n(CCC)c1=O`, for which the call was inactive.

Consider `Nc1ccc(N2C(=O)c3ccccc3C2=O)c(Cl)c1`, for which the compound was classed as inactive.

With `COc1ccccc1N1CCN(CCCCN2C(=O)c3ccccc3C2=O)CC1`, the compound was called inactive.

For `Cc1nc(N=Nc2ccc(S(=O)(=O)O)cc2S(=O)(=O)O)c(COP(=O)(O)O)c(C=O)c1O`, the compound was called inactive.

For the compound `NC1(C(=O)O)CC1`, the outcome was inactive.

Turning to `C=C1C(=O)O[C@@H]2[C@H]3O[C@]3(C)CCC=C(C)CC[C@@H]12`, the result was inactive.

Consider `O=S(=O)(c1cccc2c(Cl)cccc12)N1CCCNCC1`, for which the outcome was inactive.

With `CCCCOC(=O)NS(=O)(=O)c1sc(CC(C)C)cc1-c1ccc(Cn2c(CC)nc3c(C)cc(C)nc32)cc1`, the outcome was inactive.

For `N#C/C(=C\c1ccc(O)c(O)c1)C(=O)NCCc1ccccc1`, the call was inactive.

As for `Nc1ncnc2c1c(-c1ccc(Oc3ccccc3)cc1)cn2C1CCCC1`, the call was inactive.

Turning to `CC(N)(Cc1ccc(O)cc1)C(=O)O` (stereo not given), the outcome was inactive.

Take `N=C(N)SCCc1cnc[nH]1`: the outcome was inactive.

Consider `N#Cc1cc2nc(O)c(O)nc2cc1[N+](=O)[O-]`, for which the outcome was inactive.

Regarding `Cc1ccc2c(c1)C(N1CCN(C)CC1)=Nc1cccnc1N2`, the compound was called inactive.

Take `CCCc1c(OCCCOc2ccc(OCC(=O)O)cc2)ccc(C(C)=O)c1O`: the outcome was inactive.

Turning to `CCSC(=N)N`, the compound was called inactive.

With `O=C(N[C@@H](Cc1ccccc1)C(=O)CCl)OCc1ccccc1`, the outcome was inactive.

As for `C[C@]12C=CC(=O)C=C1CC[C@@H]1C2=CC[C@]2(C)[C@@H](C(=O)CN3CCN(c4cc(N5CCCC5)nc(N5CCCC5)n4)CC3)CC[C@@H]12`, the outcome was inactive.

For the compound `N=C(N)c1ccccc1`, the outcome was inactive.

For the compound `NC(N)=[N+]1CCc2ccccc2C1`, the compound was classed as inactive.

Regarding `Cc1nc2c(OCc3ccccc3)cccn2c1CC#N`, the compound was classed as inactive.

Consider `CC(N)=NCCCC[C@@H](N)C(=O)O`, for which the call was inactive.

Consider `CCCCOc1cc(CC2CNC(=O)N2)ccc1OC` (stereo not given), for which the compound was called inactive.

As to `Nc1ncnc2c1ncn2C1CCCC1`, the call was inactive.

In the case of `CC(O)C(O)[C@H]1CNc2nc(N)[nH]c(=O)c2N1` (stereo not given in full), the result was inactive.

As to `NC[C@@H]1O[C@H](c2ccccc2)Cc2c1ccc(O)c2O`, the outcome was inactive.

With `O=[N+]([O-])c1cccc2c(Br)[nH]nc12`, the compound was called inactive.

With `Cc1nc2n(c(=O)c1CCN1CCC(c3noc4cc(F)ccc34)CC1)CCCC2O` (stereo not given), the compound was called inactive.

Turning to `C[C@@]1(C2CCCC2)Cc2cc(OCC(=O)O)c(Cl)c(Cl)c2C1=O`, the call was inactive.
